45 compounds from PubChem BioAssay AID2685 (National Center for Advancing Translational Sciences (NCATS), 2010) can be followed below.

Molecules are shown by their SMILES. The campaign covered roughly 320,000 compounds. About 2,100 (0.66%) were called active. Another 53% or so got no clear call; they are omitted. Calls come from the whole dose curve; as a rule, active = well fitted inhibition curve with a large enough effect in the signal ratio, with a control signal flat (not every such curve was filed as active); inconclusive = small, poorly fitted or top-dose-only effect, or effect the other way, or a change in a side signal; inactive = flat fitted curve, though single readings scatter; the % refers to the signal ratio. Many of the other results were omitted from the sample, so actives are more common in it than they were.
Potency is the fitted concentration of half-maximal effect.

This assay is described as follows: qHTS Assay for Lipid Storage Modulators in Drosophila S3 Cells.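 For cell number change: cells counted by Cell Tracker Red CMTPX staining in the red channel.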 For lipid storage change, negative = inhibition: % is set by controls: 0 for no effect and ±100 for the full control effect. Particulars: BODIPY lipid droplet fluorescence, 18-24 h, cells fed with added oleic acid; cell number change: measured here: cell count max response; series mostly up to 46.1 µM; lipid storage change, negative = inhibition: at the top concentration. The procedure, abridged: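 Laser-scanning cytometry quantifies lipid droplet accumulation (500–530 nm total intensity; droplet/cell object ratio) in oleic acid-fed (400 uM added) Drosophila S3 cells treated with a concentration series. 20 uM Triacsin C defined 100% inhibition.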
`CCOc1ccc2ccccc2c1/C=N/NC(=O)c1ccncc1`: the compound was classed as inactive and the cell number change came to 6.87%. For `O=C(CN1C(=O)C2C3CCC(C3)C2C1=O)OCC(=O)c1cccc([N+](=O)[O-])c1` (stereo not drawn), the “lipid storage change, negative = inhibition” value was 4.51% (inactive) and the cell number change stood at 2.72%. `COc1cc2c(cc1OC)C(C(=O)NCc1cccnc1)C(c1cccnc1)N(C)C2=O` (stereo not drawn): the “lipid storage change, negative = inhibition” value is 3.13% (inactive) and the cell number change is -0.81%. On the same counts, the results for `Cc1cc(C(=O)N/N=C/c2ccc(Cl)c([N+](=O)[O-])c2)c(C)n1-c1ccc(F)cc1` are 14.7% (inactive) and -1.33%.

Turning to `COc1ccc(C(=O)N2CCN(S(=O)(=O)c3ccc(C)cc3)CC2)cc1S(=O)(=O)N1CCOCC1`, the “lipid storage change, negative = inhibition” value was -18.5% (inactive) and the cell number change was 3.33%.

With `O=c1c(Cl)c2oc3ccccc3nc-2c2ccccc12`, the Potency is 11.6 µM (active) and the cell number change was 13.2%.

On to `CC(C(=O)NCc1ccc2c(c1)OCO2)N(c1ccccc1)S(C)(=O)=O` (stereo not drawn), for which the “lipid storage change, negative = inhibition” value was 6.83% (inactive) and the cell number change came to 7.31%. On to `CCOc1ccc(C(=O)CCC(=O)N(CC)CC(=O)NCc2cccs2)cc1`, for which the compound was called inactive and the cell number change is 12.9%. Take `O=C(O)CN1C(=O)SC(Nc2ccccc2)C1=O` (stereo not drawn): the “lipid storage change, negative = inhibition” value was 5.61% (inactive) and the cell number change is 7.54%. On the same counts, the results for `CC(=O)c1cccc(NC(=O)COC(=O)c2ccc(S(C)(=O)=O)c([N+](=O)[O-])c2)c1` are -16.9% (inactive) and -10.3%. For the compound `O=C(Nc1ccc(Cl)cc1)C1CCCN(c2ncnc3c2nc2n3CCCCC2)C1` (stereo not drawn), the “lipid storage change, negative = inhibition” value is -22.9% (inactive) and the cell number change came out at -19.1%. `O=C(CN1C(=O)CCS(=O)(=O)c2ccccc21)Nc1cccc(Cl)c1`: the “lipid storage change, negative = inhibition” value is 0.523% (inactive) and the cell number change is -9.4%. Regarding `O=C(CNC(=O)c1ccccc1)OCc1cccc(Br)c1`, the “lipid storage change, negative = inhibition” value was -23.1% (inactive) and the cell number change is -18.3%.

`COc1cc(NC(=S)NCc2ccco2)cc(OC)c1OC`: the “lipid storage change, negative = inhibition” value is 7.9% (inactive) and the cell number change amounted to -1.1%. On to `Nc1c(-c2ccc3c(c2)OCCO3)oc2ccccc2c1=O`, for which the Potency is 1.84 µM (active) and the cell number change is -8.11%. In the case of `c1ccc(Cc2cc[n+](Cc3ccccn3)cc2)cc1`, the “lipid storage change, negative = inhibition” value was 4.93% (inactive) and the cell number change is 3.79%. Turning to `Cc1ccccc1NC(=O)CCC(=O)OCCCC(F)(F)C(F)(F)F`, the outcome was inactive and the cell number change is 12.7%. Turning to `Cc1cc(=O)n2nc(N3CCC(C(=O)N4CCN(c5ccccc5)CC4)CC3)sc2n1`, the outcome was inactive. For the compound `COc1ccc(-n2nc3c(c2NC(=O)CCCl)CSC3)cc1`, the “lipid storage change, negative = inhibition” value is 25.1% (inactive) and the cell number change came to 1.89%.

Take `COc1ccc2[nH]c(=O)c(CN(C(=O)C3CCCO3)c3ccc(C)cc3)cc2c1` (stereo not drawn): the “lipid storage change, negative = inhibition” value was 22.5% (inactive) and the cell number change worked out at -16.8%. Take `O=C(Nc1cccc([N+](=O)[O-])c1)c1ccccc1`: the “lipid storage change, negative = inhibition” value was 6.01% (inactive) and the cell number change was -11.6%. On to `COc1cc(NC(=O)C2CC(c3c(F)cccc3Cl)=NO2)cc(OC)c1OC` (stereo not drawn), for which the Potency is 11.6 µM (active) and the cell number change was -15.1%. For `COc1ccccc1CC(=O)NCCc1c[nH]c2ccccc12`, the Potency was 0.231 µM (active) and the cell number change was 10.3%. Turning to `CN1C(=O)/C(=C/c2cc(C(C)(C)C)c(O)c(C(C)(C)C)c2)NC1=S`, the “lipid storage change, negative = inhibition” value is 9.04% (inactive). Consider `Cn1cnnc1SCC(=O)Nc1ccc(F)cc1F`, for which the “lipid storage change, negative = inhibition” value was 16% (inactive) and the cell number change was -0.713%. On the same counts, the results for `COC(=O)c1ccccc1NC(=O)C1=CC(c2cccs2)=NS(=O)(=O)N1C` are 14.1% (inactive) and 5.19%. As for `COc1ccc(NC(=O)COC(=O)c2c3c(nc4ccccc24)CCCC3)cc1`, the “lipid storage change, negative = inhibition” value is -1.44% (inactive) and the cell number change stood at -10.5%. With `Cc1ccccc1NC(=O)C(C)c1cccc(C(=O)c2ccccc2)c1` (stereo not drawn), the “lipid storage change, negative = inhibition” value is -6.86% (inactive) and the cell number change worked out at 28.9%. For `COc1ccc(OCCNC(=O)c2ccccc2OCC(=O)N2CCCCC2)cc1`, the “lipid storage change, negative = inhibition” value is -8.65% (inactive) and the cell number change worked out at -14.3%. Take `COc1ccc(/C=N/Nc2nc(-c3cccnc3)nc3ccccc23)cc1OC`: the “lipid storage change, negative = inhibition” value was -5.18% (inactive) and the cell number change is -0.944%. With `Cc1cc(Br)ccc1NC(=O)CNC(=O)CSc1ncccn1`, the outcome was inactive and the cell number change turned out to be -9.9%.

`CC(=O)c1cccc(NC(=O)COc2ccc(S(=O)(=O)N3CCCCC3)cc2)c1`: the “lipid storage change, negative = inhibition” value was 13.1% (inactive) and the cell number change stood at 12.3%.

Regarding `C/C(=C\C(=S)Nc1ccccc1)Nc1ccccc1`, the “lipid storage change, negative = inhibition” value is 0.0435% (inactive) and the cell number change is -10.3%. For the compound `COc1ccccc1CN1CCCC(C(=O)N2CCCCC2)C1` (stereo not drawn), the “lipid storage change, negative = inhibition” value was -23.1% (inactive) and the cell number change is -12.4%. Turning to `O=C(CN1C(=O)C2CC=CCC2C1=O)NC1=NCCS1` (stereo not drawn), the “lipid storage change, negative = inhibition” value was -0.923% (inactive) and the cell number change is 4.96%. In the case of `Cc1ccc(C(=O)N/N=C/c2ccc(-c3cccc(Cl)c3)o2)cn1`, the compound was called inactive and the cell number change was 8.19%. Take `O=C(c1ccccc1Cl)N1CCSCC1`: the “lipid storage change, negative = inhibition” value was -5.54% (inactive) and the cell number change worked out at 2.74%. Consider `COC(=O)[C@H](CCSC)NC(=O)Nc1ccc(C)c(C)c1`, for which the Potency is 5.17 µM (active) and the cell number change came out at -12.2%. Take `CCOc1ccccc1NS(=O)(=O)c1ccc2c(c1)N(C)CCO2`: the Potency was 7.31 µM (active) and the cell number change was determined as -20.1%. Turning to `CCCNc1nc2ccccc2c(=O)[nH]1`, the “lipid storage change, negative = inhibition” value was 8.85% (inactive) and the cell number change stood at -7.59%. `CSc1ccc(-c2nc(CSCC(=O)NCCCN3CCOCC3)c(C)o2)cc1`: the “lipid storage change, negative = inhibition” value was 3.48% (inactive) and the cell number change was -0.666%. For `Cc1ccc(NC(=O)Nc2cccc([N+](=O)[O-])c2)cc1F`, the Potency was 9.2 µM (active) and the cell number change came to -9.68%. Consider `O=C(Cc1ccccc1F)Nc1ccc(S(=O)(=O)Nc2ncccn2)cc1`, for which the Potency is 0.146 µM (active) and the cell number change amounted to 16.8%. Turning to `CCOC(=O)c1ccc(NC(=O)Cn2nnc(-c3ccc(F)cc3)n2)cc1`, the “lipid storage change, negative = inhibition” value was -18.5% (inactive) and the cell number change came out at -3.44%. Turning to `O=C(NC(Cc1ccccc1)C(=O)O)/C(=C/c1ccco1)NC(=O)c1cccc(Br)c1` (stereo not drawn), the “lipid storage change, negative = inhibition” value is -22% (inactive) and the cell number change was -18%.
